The panel holds about 83,000 compounds, 20% with a hit somewhere; the sample as a whole holds those more often.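 Interpretation: 100, growth as untreated; towards 0, rising growth inhibition; 0, no net growth; 0 to -100, cell death. Compounds scoring below 10 were considered active.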 Calls of active or inactive are those of the source.
Columns and labels:
Test in all cases: NCI-60 one-dose screen, 48 h (100 = growth as untreated, 0 = no growth, -100 = all killed)
Settings in all cases: 10 µM unless noted
DU-145 prostate = tested on: DU-145 prostate
K-562 leukemia = tested on: K-562 leukemia
MALME-3M melanoma = tested on: MALME-3M melanoma
MDA-MB-231 breast = tested on: MDA-MB-231 breast
RXF 393 renal = tested on: RXF 393 renal
SF-268 CNS = tested on: SF-268 CNS
SF-295 CNS = tested on: SF-295 CNS
SF-539 CNS = tested on: SF-539 CNS
UACC-257 melanoma = tested on: UACC-257 melanoma
M14 melanoma = tested on: M14 melanoma

Measured: growth

CC(=O)c1cc(C(=O)N2c3ccccc3Sc3ccccc32)n2ccc3ccccc3c12
inactive: DU-145 prostate 53% | K-562 leukemia 20.1% | MALME-3M melanoma 49.6% | MDA-MB-231 breast 76.7% | RXF 393 renal 31.7% | SF-268 CNS 54.1% | SF-295 CNS 18.8% | SF-539 CNS 29.5% | UACC-257 melanoma 57.4% | M14 melanoma 33.1%

COc1ccc(S(=O)(=O)NCCCNc2nccc(-c3cn(C(C)(C)C)nc3-c3ccc(Cl)c(OC)c3)n2)cc1
active: RXF 393 renal -0.734%
inactive: DU-145 prostate 72.3% | K-562 leukemia 59.7% | MALME-3M melanoma 92.7% | MDA-MB-231 breast 43.8% | SF-268 CNS 57.9% | SF-295 CNS 91.2% | SF-539 CNS 89.8% | UACC-257 melanoma 104% | M14 melanoma 92.8%

Cc1nc2ncc(-c3ccc4ncnc(NCc5ccccc5)c4c3)cc2[nH]1
active: RXF 393 renal -18.1%
inactive: DU-145 prostate 27.4% | K-562 leukemia 84.2% | MALME-3M melanoma 63.4% | MDA-MB-231 breast 24.4% | SF-268 CNS 37.6% | SF-295 CNS 61.5% | SF-539 CNS 60.6% | UACC-257 melanoma 75.7% | M14 melanoma 81.4%

CCCn1cnc2c(c1=N)C(c1ccc(F)cc1)c1sc3c(CC)cccc3c1O2 (stereo not given)
inactive: MALME-3M melanoma 54.6% | SF-268 CNS 18.8% | UACC-257 melanoma 65.5% | M14 melanoma 13.3%
active: DU-145 prostate 4.9% | K-562 leukemia 6.04% | MDA-MB-231 breast -19.8% | RXF 393 renal -17.3% | SF-295 CNS 7.42% | SF-539 CNS -25.6%

CC(=O)O[C@@H]1C(=O)N(c2cnccn2)[C@H]1c1ccccc1[N+](=O)[O-]
active: DU-145 prostate 2.33% | K-562 leukemia 9.97% | SF-539 CNS -32.5% | M14 melanoma -2.82%
inactive: MALME-3M melanoma 51.8% | MDA-MB-231 breast 22.4% | RXF 393 renal 62.9% | SF-268 CNS 19.4% | SF-295 CNS 23.9% | UACC-257 melanoma 44.7%

Cc1ccc(-c2cc3nc(C(Cl)Cl)nc(C)n3n2)cc1
inactive: DU-145 prostate 96.8% | K-562 leukemia 112% | MALME-3M melanoma 105% | MDA-MB-231 breast 87% | RXF 393 renal 118% | SF-268 CNS 106% | SF-295 CNS 108% | SF-539 CNS 97.8% | UACC-257 melanoma 112% | M14 melanoma 106%

COCCNc1ccc2ncc(C#Cc3cncc(C(=O)Nc4ccc(CN5CCN(C)CC5)c(C(F)(F)F)c4)c3)n2n1
active: DU-145 prostate -32.4% | K-562 leukemia 1.22% | MALME-3M melanoma -69.7% | MDA-MB-231 breast -15% | RXF 393 renal -84.3% | SF-268 CNS -55% | SF-295 CNS -13.9% | SF-539 CNS -77% | UACC-257 melanoma -46.4% | M14 melanoma -86.2%

Cc1cc(C)c(N2C(=O)CC(Nc3ccc(Cl)cc3Cl)C2=O)c(C)c1 (stereo not given)
inactive: DU-145 prostate 110% | K-562 leukemia 102% | MALME-3M melanoma 96.7% | MDA-MB-231 breast 102% | RXF 393 renal 121% | SF-268 CNS 106% | SF-295 CNS 105% | SF-539 CNS 96.8% | UACC-257 melanoma 103% | M14 melanoma 103%

Nc1ncc(-c2ccc(NS(=O)(=O)c3ccc(Cl)c(Cl)c3)cc2)[nH]1
inactive: DU-145 prostate 103% | K-562 leukemia 89.7% | MALME-3M melanoma 85.3% | MDA-MB-231 breast 91.2% | RXF 393 renal 95.4% | SF-268 CNS 75.1% | SF-295 CNS 90.8% | SF-539 CNS 88.1% | UACC-257 melanoma 87.7% | M14 melanoma 95.5%

CC1(COc2ccc3ncc(C#Cc4cncc(C(=O)Nc5cccc(C(F)(F)F)c5)c4)n3n2)COC1
inactive: DU-145 prostate 91.1% | K-562 leukemia 47.8% | MALME-3M melanoma 71.1% | MDA-MB-231 breast 44.5% | SF-268 CNS 76.1% | SF-295 CNS 79.6% | SF-539 CNS 60.1% | UACC-257 melanoma 98.1% | M14 melanoma 78%
active: RXF 393 renal -4.67%

COc1ccc(C2c3sc4c(C)cccc4c3Oc3nc(CC(=O)Nc4ccccc4)[nH]c(=O)c32)cc1 (stereo not given)
inactive: DU-145 prostate 83.7% | K-562 leukemia 52.1% | MALME-3M melanoma 98% | MDA-MB-231 breast 69.8% | SF-268 CNS 77.4% | SF-295 CNS 83.1% | SF-539 CNS 86.9% | UACC-257 melanoma 94.9% | M14 melanoma 89%
active: RXF 393 renal 8.26%

O=C(c1ccc(Cl)cc1)C1[C@H](c2ccc(Cl)cc2)[C@@H](c2ccccc2)NC12C(=O)Nc1ccccc12 (stereo not given in full)
inactive: DU-145 prostate 65.1% | K-562 leukemia 33.6% | MALME-3M melanoma 78.7% | MDA-MB-231 breast 53.6% | RXF 393 renal 48% | SF-268 CNS 48.1% | SF-295 CNS 45.6% | SF-539 CNS 74.8% | UACC-257 melanoma 75.2% | M14 melanoma 50.2%

COc1ccccc1C(=O)Nc1cccc2c1C(=O)C(=O)C=C2
inactive: DU-145 prostate 93.6% | K-562 leukemia 63.2% | MALME-3M melanoma 95.4% | MDA-MB-231 breast 80.7% | RXF 393 renal 62.4% | SF-268 CNS 87% | SF-295 CNS 98.8% | SF-539 CNS 103% | UACC-257 melanoma 106% | M14 melanoma 119%

C=C=COc1cccc(/C(N)=N/C(N)=N/c2nc3ccccc3s2)c1
inactive: DU-145 prostate 101% | K-562 leukemia 23.5% | MALME-3M melanoma 93% | MDA-MB-231 breast 76.2% | RXF 393 renal 104% | SF-268 CNS 78.1% | SF-295 CNS 110% | SF-539 CNS 70.4% | UACC-257 melanoma 104% | M14 melanoma 67.9%

CC1(C)CC[C@]2(C(=O)N3CCOCC3)CC[C@]3(C)C(=CC[C@@H]4[C@@]5(C)C/C(=C/c6ccccn6)C(=O)C(C)(C)[C@@H]5CC[C@]43C)[C@@H]2C1
active: RXF 393 renal 3.83%
inactive: DU-145 prostate 62.3% | K-562 leukemia 34.5% | MALME-3M melanoma 88.7% | MDA-MB-231 breast 55.2% | SF-268 CNS 59.6% | SF-295 CNS 75.1% | SF-539 CNS 94% | UACC-257 melanoma 59.6% | M14 melanoma 77.9%

C=C(C=O)[C@@H]1CC[C@]2(CO)CC[C@]3(C)[C@H](CC[C@@H]4[C@@]5(C)CCCNC(C)(C)[C@@H]5CC[C@]43C)[C@@H]12
inactive: DU-145 prostate 53% | MALME-3M melanoma 67% | MDA-MB-231 breast 90.8% | RXF 393 renal 94.2% | SF-268 CNS 83.9% | SF-295 CNS 83.1% | SF-539 CNS 71.8% | UACC-257 melanoma 72.3% | M14 melanoma 61.3%
active: K-562 leukemia -1.23%

CS(=O)(=O)c1ccc(-n2cc(/C=N/O)c(-c3ccccc3)n2)cc1
inactive: DU-145 prostate 83.9% | K-562 leukemia 64.5% | MALME-3M melanoma 97.2% | MDA-MB-231 breast 72.4% | RXF 393 renal 78.6% | SF-268 CNS 70.9% | SF-295 CNS 87.3% | SF-539 CNS 71.1% | UACC-257 melanoma 90.1% | M14 melanoma 98.1%

O=C(Nc1nonc1-c1ccccc1)c1ccc(C(F)(F)F)cc1
inactive: DU-145 prostate 92.5% | K-562 leukemia 70% | MALME-3M melanoma 68.5% | MDA-MB-231 breast 85.1% | RXF 393 renal 90.3% | SF-268 CNS 81.6% | SF-295 CNS 59.7% | SF-539 CNS 95.9% | UACC-257 melanoma 77.8% | M14 melanoma 71.1%

Nc1nc(-c2cccc([N+](=O)[O-])c2)c(N=Nc2ccc([N+](=O)[O-])cc2Cl)s1
active: MALME-3M melanoma -3.18% | RXF 393 renal -31.1% | SF-295 CNS -18.4% | UACC-257 melanoma -8.89% | M14 melanoma 4.9%
inactive: DU-145 prostate 19.6% | K-562 leukemia 10.7% | MDA-MB-231 breast 12.2% | SF-268 CNS 20.5% | SF-539 CNS 16.9%

CCCn1cnc2c(c1=N)C(c1ccc(OC)cc1)c1sc3c(CC)cccc3c1O2 (stereo not given)
inactive: DU-145 prostate 16.7% | K-562 leukemia 13.1% | MALME-3M melanoma 53.5% | MDA-MB-231 breast 29.1% | SF-268 CNS 45.1% | UACC-257 melanoma 81.9%
active: RXF 393 renal -13.3% | SF-295 CNS -18.1% | SF-539 CNS -22% | M14 melanoma 2.9%

CC1(C)[C@@H](O)CC[C@]2(C)[C@H]3CC[C@@H]4[C@H]5[C@H](C(=O)/C=C\c6ccc([N+](=O)[O-])cc6)CC[C@]5(O)CC[C@@]4(C)[C@]3(C)CC[C@@H]12
active: RXF 393 renal -7.82%
inactive: DU-145 prostate 58% | K-562 leukemia 27.3% | MALME-3M melanoma 66.6% | MDA-MB-231 breast 46.2% | SF-268 CNS 63.9% | SF-295 CNS 79.5% | SF-539 CNS 51.8% | UACC-257 melanoma 70.3% | M14 melanoma 42.6%

CCOC(=O)c1c(N)c(C#N)cn1-c1cc(OC)c(OC)c(OC)c1
inactive: DU-145 prostate 110% | K-562 leukemia 105% | MALME-3M melanoma 102% | MDA-MB-231 breast 100% | RXF 393 renal 112% | SF-268 CNS 111% | SF-295 CNS 99% | SF-539 CNS 92.6% | UACC-257 melanoma 111% | M14 melanoma 109%

CCOc1ccc(C(=O)Nc2ncc(Cc3ccc(F)cc3)s2)cc1
active: K-562 leukemia 9.95% | RXF 393 renal 1.11% | SF-295 CNS 4.39% | SF-539 CNS 1.96%
inactive: DU-145 prostate 28.8% | MALME-3M melanoma 63.6% | MDA-MB-231 breast 36% | SF-268 CNS 53.6% | UACC-257 melanoma 77.7% | M14 melanoma 15.4%

Cc1cc(-c2ccc(Cl)cc2)n(Cc2nnc(SCC(=O)Nc3ccc(S(N)(=O)=O)cc3)n2C2CCCCC2)n1
inactive: DU-145 prostate 117% | K-562 leukemia 104% | MALME-3M melanoma 87% | MDA-MB-231 breast 106% | RXF 393 renal 110% | SF-268 CNS 113% | SF-295 CNS 98% | SF-539 CNS 103% | UACC-257 melanoma 101% | M14 melanoma 99.8%

O=C(Cn1c(-c2ccccc2)nc2cc(Cl)c(Cl)cc21)N=Nc1c(O)[nH]c2ccc(Cl)cc12
inactive: DU-145 prostate 75.7% | K-562 leukemia 63.2% | MALME-3M melanoma 81.6% | MDA-MB-231 breast 85% | SF-268 CNS 104% | SF-295 CNS 77.7% | SF-539 CNS 79.4% | UACC-257 melanoma 84.4% | M14 melanoma 60.7%
active: RXF 393 renal -5.08%

COc1ccc(/C=C/C(=O)c2cccc(NC(=O)CSc3nc4ccccc4c(=O)n3-c3ccccc3)c2)cc1OC
inactive: DU-145 prostate 105% | K-562 leukemia 89.9% | MALME-3M melanoma 107% | MDA-MB-231 breast 97.3% | RXF 393 renal 97.7% | SF-268 CNS 94.6% | SF-295 CNS 103% | SF-539 CNS 101% | UACC-257 melanoma 110% | M14 melanoma 102%
